Measured values as given in PubChem BioAssay AID1671192 (National Center for Advancing Translational Sciences (NCATS), 2021).
Inconclusive results are not listed. Calls of active or inactive are those of the source. Calls follow the shape of the dose curve; as a rule, active = well fitted curve in the direction sought with a large enough effect; inconclusive = small, poorly fitted or top-dose-only effect, or another doubt; inactive = no such curve, though single readings can be large or run the other way.

Each compound was assayed against Polyunsaturated fatty acid lipoxygenase ALOX15 (Homo sapiens) (UniProt P16050) (assay: Counterscreen qHTS for inhibitors of human arachidonate 12S-lipoxygenase (ALOX12): ALOX15 Assay). Conditions: purified ALOX15 enzyme activity; series mostly up to 110 µM.
In short: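 Xylenol orange–ferric complex formation, read as the 573 nm to 405 nm absorbance ratio, tracks product from 50 uM arachidonic acid turned over for 30 min at RT. Enzyme is 40 nM ALOX15, pH 7.5 HEPES buffer, compound-preincubated 15 min.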

Polyunsaturated fatty acid lipoxygenase ALOX15 (Homo sapiens), sequence (P16050 whole entry, looked up): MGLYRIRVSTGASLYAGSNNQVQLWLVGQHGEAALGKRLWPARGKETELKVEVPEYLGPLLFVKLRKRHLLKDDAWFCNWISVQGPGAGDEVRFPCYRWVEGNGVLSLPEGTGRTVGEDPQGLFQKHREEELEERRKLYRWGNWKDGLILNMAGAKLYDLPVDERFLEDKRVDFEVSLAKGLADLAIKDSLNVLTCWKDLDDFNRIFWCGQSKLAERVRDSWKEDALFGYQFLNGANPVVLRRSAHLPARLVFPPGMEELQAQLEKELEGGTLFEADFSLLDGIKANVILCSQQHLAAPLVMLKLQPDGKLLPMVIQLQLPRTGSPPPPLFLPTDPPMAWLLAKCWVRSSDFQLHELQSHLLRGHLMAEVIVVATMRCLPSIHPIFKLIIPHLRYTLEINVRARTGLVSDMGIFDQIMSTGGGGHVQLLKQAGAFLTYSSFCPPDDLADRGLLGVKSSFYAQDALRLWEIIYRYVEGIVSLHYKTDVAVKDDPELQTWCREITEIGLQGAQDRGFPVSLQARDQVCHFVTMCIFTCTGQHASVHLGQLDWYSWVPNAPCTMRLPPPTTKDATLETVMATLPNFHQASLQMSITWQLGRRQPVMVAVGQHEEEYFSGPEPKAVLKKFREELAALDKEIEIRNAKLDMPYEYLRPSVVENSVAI

SMILES | outcome
CN1CC(=O)N(C2CCCNC2)Cc2c(NC3CCCCC3O)ncnc21 (centres undefined) | inactive
NCc1cccc(-c2ccccc2F)c1 | inactive
CCOCCNc1ncnc2c1CN(C1CCCNC1)C(=O)CN2C (centres undefined) | inactive
COc1ccc(-c2nc(C3CC3)nc3c2CCN(C(=O)c2ccc(C(F)(F)F)cc2)CC3)cc1 | inactive
O=C(NCc1ccc(Cl)nc1)c1cn2c(n1)CN(C(=O)c1ccccc1)CC2 | inactive
CNC1CCCc2ccccc21 (centres undefined) | inactive
COc1ccc(CN2CCC3(C2)C(=O)Nc2ccccc23)cc1 (centres undefined) | inactive
CN1CC(=O)N(C2CCCNCC2)Cc2c1ncnc2N1CCCC(CO)C1 (centres undefined) | inactive
CCN1CCC(c2nc3ccc(F)cc3c(=O)[nH]2)CC1 | inactive
CCN1CCC2(Cc3ccccc3CN(C(=O)Cc3ccccc3)C2)C1 (centres undefined) | inactive
CC(C)[S+](=O)([O-])N1CCN(c2ccc(C=O)cc2)C(=O)C1 | inactive
CC(=O)N1CCC2(CC1)CN(C(=O)Cc1csc(N)n1)Cc1ccccc1O2 | inactive
COCCNC(=O)c1cc(-c2ccc(OC)cc2)nc2onc(C3CCCN3)c12 (centres undefined) | inactive
Cc1cc(C)c(S(=O)(=O)c2nnn3c2nc(NCCCOC(C)C)c2ccccc23)c(C)c1 | inactive
COc1cccc(N2C(=O)NC(=NC3CCCCC3)C23CCCN(C(=O)c2ccccc2)C3)c1 (centres undefined) | inactive
O=C(O)C1=NOC2CN(Cc3c(F)cccc3Cl)CC12 (centres undefined) | inactive
COc1ccc(-c2cc(C(=O)NC3CC3)c3c(C)nn(-c4ccccc4)c3n2)cc1 | inactive
Cc1ccc(-c2cccc(C=O)c2)cc1Cl | inactive
CN1CC(=O)N(C2CCNCC2)Cc2c(NCC3CCCCC3)ncnc21 | inactive
